Source: PubChem BioAssay (NCATS)
“And” between values parts separate entries of the source, which are not always exact repeats. Identical values can stand only once. Results filed as inconclusive are left out. The source made the active and inactive calls. Unless noted, calls come from the whole dose curve; as a rule, active = well fitted curve in the direction sought with a large enough effect; inconclusive = small, poorly fitted or top-dose-only effect, or another doubt; inactive = no such curve, though single readings can be large; an effect the other way counts as inactive or inconclusive.

Columns and labels:
[1] = test system: Zika virus NS2B-NS3 protease (unlinked complex); test: Primary screen GU Rhodamine qHTS for Zika virus inhibitors: Unlinked NS2B-NS3 protease assay (AID 1347159); note: % is set by controls: 0 for no effect and ±100 for the full control effect; nearly all actives have a fitted effect of over 60% in size
In short: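 Noncovalent NS2B hydrophilic domain–NS3 protease domain complex (25 nM) preincubated 15 min at room temperature with compounds (up to 114 microM) in 10 mM Tris-HCl pH 8.0, 0.01% Tween 20; 1.5 microM Rhodamine110 substrate added, fluorescence change over 15 min fitted to Hill equation.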

[2] = test system: Zika virus NS2B-NS3 protease (linked construct); test: Primary screen NINDS Rhodamine qHTS for Zika virus inhibitors (AID 1347160); note: nearly all actives have a fitted effect of over 55% in size; for activity change, negative = inhibition: % is set by controls: 0 for no effect and ±100 for the full control effect
In short: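 Purified linked NS2B-NS3 protease (NS2B hydrophilic domain joined to NS3 protease by flexible linker), 25 nM in 10 mM Tris-HCl pH 8.0, 0.01% Tween 20. Compounds titrated, 15 min preincubation at room temperature; 1.5 microM Rhodamine110 substrate, FITC fluorescence change over 15 min.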

[3] = target: Glutathione peroxidase 1 (Homo sapiens) (UniProt P07203); test: Primary qHTS Assay for Inhibitors of Recombinant Selenoprotein Glutathione Peroxidase 1 (GPX1) (AID 1845191); note: nearly all actives have a fitted effect of over 65% in size
In short: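 Recombinant GPX1 (10 nM final) was preincubated with compound for 30 min at room temperature, then reacted with 1 mM GSH, 0.5 mM CHP, 0.5 mM NADPH and 100 nM glutathione reductase; NADPH fluorescence (340/450 nm) was read at 0 and 15 min.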

HaCat = test: Cytotoxic Profiling of Annotated Libraries Using Quantitative High-Throughput Screening (AID 1296008); details: Five cell lines viability, CellTiter-Glo ATP luminescence, 48-72 h; max response: active compounds read low; note: % is set by controls: 0 for no effect and ±100 for the full control effect; nearly all actives have a fitted effect of over 60% in size
In short: (§1)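 Compounds were pin-transferred onto cells and incubated 48 or 72 hr at 37 degree Celsius, 95% humidity. CellTiter-Glo was added, plates sat 10 min at room temperature, then ATP-coupled luminescence was imaged as the viability read-out.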

HeLa = test: Primary qHTS to identify gynecologic anti-cancer compounds using libraries of approved drugs and bioactive compounds (AID 1345084); details: Gynecologic cancer cell panel viability, ATPlite luminescence, 48 h; series mostly up to 57.5 µM; note: nearly all actives have a fitted effect of over 55% in size; note: potency is the fitted concentration of half-maximal effect; for activity change, negative = cytotoxicity: % is set by controls: 0 for no effect and ±100 for the full control effect
In short: (§2)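 Cells, 1,000 per well, were allowed to settle for 16 h at 37 C before compound addition. Five concentrations were tested for 48 h, and viability was read by ATPlite luminescence after 15 min at room temperature.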

[4] = target: Cytochrome P450 2D6 (Homo sapiens) (UniProt P10635); test: Cytochrome P450 family 2 subfamily D member 6 (CYP2D6) small molecule antagonists: luciferase biochemical (cell-free) qHTS assay (AID 1645840; active = well fitted curve in the direction sought with a large enough effect in the repeat runs; an effect the other way counts as inactive or inconclusive; note: nearly all actives have a fitted effect of over 55% in size; note: potency is the fitted concentration of half-maximal effect; for activity change, negative = inhibition: % is set by controls: 0 for no effect and ±100 for the full control effect)
In short: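 P450-Glo luminescent screen: recombinant CYP2D6 enzyme–proluciferin substrate mix preincubated with compound 10 min at room temperature, then NADPH regeneration added for 1 h at room temperature. Detection reagent added for 20 min; luciferin light read as relative luminescence units.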

[5] = target: Cytochrome P450 2C9 (Homo sapiens) (UniProt P11712); test: Cytochrome P450 family 2 subfamily C member 9 (CYP2C9) small molecule antagonists: luciferase biochemical (cell-free) qHTS assay (AID 1645842; active = well fitted curve in the direction sought with a large enough effect in the repeat runs; an effect the other way counts as inactive or inconclusive)
In short: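 Luminescence, after 20 min with luciferin detection reagent, reflected CYP2C9 turnover during a 1 h NADPH-driven reaction at 37C. Enzyme-substrate mix contained 0.4% bovine serum albumin and was preincubated with compound 10 min at room temperature.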

[6] = Cytotoxicity counterscreen for inhibitors of SARS-CoV-2 cell entry (AID 1645845; calls by dose curve; note: % is set by controls: 0 for no effect and ±100 for the full control effect; nearly all actives have a fitted effect of over 50% in size)
In short: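 Expi293F/hACE2 cells seeded overnight; cpd pin-transferred in DMSO, 1 h preincubation, + media, 48 h 37 C 5% CO2; ATPLite 1step luminescence; normalized to cells and no cells.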

[7] = Primary qHTS for inhibitors of nuclear receptor binding SET domain protein 2 (NSD2) in an RCH-ACV wild type WT cells (2C) (AID 1645877); note: nearly all actives have a fitted effect of over 70% in size; note: potency is the fitted concentration of half-maximal effect
SKOV3 = test: Primary qHTS to identify gynecologic anti-cancer compounds using libraries of approved drugs and bioactive compounds (AID 1345084); details: Gynecologic cancer cell panel viability, ATPlite luminescence, 48 h; series mostly up to 57.5 µM; note: nearly all actives have a fitted effect of over 55% in size; note: potency is the fitted concentration of half-maximal effect; for activity change, negative = cytotoxicity: % is set by controls: 0 for no effect and ±100 for the full control effect
In short: as §2

[8] = P-glycoprotein substrates identified in KB-8-5-11 adenocarcinoma cell line, qHTS therapeutic library screen (AID 1346987); note: nearly all actives have a fitted effect of over 65% in size; note: potency is the fitted concentration of half-maximal effect
In short: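 Steps: plate 500 KB-8-5-11 cells/well in DMEM + 10% FCS (colchicine removed); pin compounds in dose-response; incubate 72 h, 37 degree C, 5% CO2; add CellTiter-Glo, 5 min; read luminescence.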

KB-3-1 = test: Cytotoxic Profiling of Annotated Libraries Using Quantitative High-Throughput Screening (AID 1296008); details: Five cell lines viability, CellTiter-Glo ATP luminescence, 48-72 h; max response: active compounds read low; note: % is set by controls: 0 for no effect and ±100 for the full control effect; nearly all actives have a fitted effect of over 60% in size
In short: as §1

NIH3T3 = test: qHTS assay to identify novel small-molecules to repurpose for Merkel cell carcinoma treatment (AID 1296009); details: MCC and control cell lines, CellTiter-Glo viability, 72 h; at 44.8 µM (top of the series) unless noted; note: nearly all actives have a fitted effect of over 60% in size
In short: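 qHTS format: cells treated with library compounds in DMSO across 8 (NPC) or 11 (MIPE) concentrations. Readout after 72 hr at 37 degree celsius was CellTiter-Glo luminescence.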

Glutathione peroxidase 1 (Homo sapiens), sequence (P07203 whole entry, looked up): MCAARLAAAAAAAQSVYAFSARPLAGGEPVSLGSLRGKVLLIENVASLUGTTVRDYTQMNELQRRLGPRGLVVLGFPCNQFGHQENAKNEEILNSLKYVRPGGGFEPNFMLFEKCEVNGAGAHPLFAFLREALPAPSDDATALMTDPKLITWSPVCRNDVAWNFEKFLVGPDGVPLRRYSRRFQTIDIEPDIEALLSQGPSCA
Cytochrome P450 2D6 (Homo sapiens), sequence (P10635 whole entry, looked up): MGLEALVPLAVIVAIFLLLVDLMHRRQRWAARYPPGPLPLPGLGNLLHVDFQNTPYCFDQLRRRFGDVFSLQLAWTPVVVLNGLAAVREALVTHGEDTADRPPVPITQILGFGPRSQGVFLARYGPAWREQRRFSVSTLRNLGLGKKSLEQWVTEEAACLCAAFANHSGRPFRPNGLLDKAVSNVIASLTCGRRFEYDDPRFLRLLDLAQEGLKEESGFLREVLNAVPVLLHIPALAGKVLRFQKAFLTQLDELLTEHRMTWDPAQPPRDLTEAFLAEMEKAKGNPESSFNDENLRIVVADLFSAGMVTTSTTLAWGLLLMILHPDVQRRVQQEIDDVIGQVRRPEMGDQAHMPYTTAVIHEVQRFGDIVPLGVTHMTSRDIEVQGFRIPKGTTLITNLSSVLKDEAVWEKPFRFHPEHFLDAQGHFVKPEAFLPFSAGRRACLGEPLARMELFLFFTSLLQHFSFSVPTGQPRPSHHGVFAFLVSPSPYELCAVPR
Cytochrome P450 2C9 (Homo sapiens), sequence (P11712 whole entry, looked up): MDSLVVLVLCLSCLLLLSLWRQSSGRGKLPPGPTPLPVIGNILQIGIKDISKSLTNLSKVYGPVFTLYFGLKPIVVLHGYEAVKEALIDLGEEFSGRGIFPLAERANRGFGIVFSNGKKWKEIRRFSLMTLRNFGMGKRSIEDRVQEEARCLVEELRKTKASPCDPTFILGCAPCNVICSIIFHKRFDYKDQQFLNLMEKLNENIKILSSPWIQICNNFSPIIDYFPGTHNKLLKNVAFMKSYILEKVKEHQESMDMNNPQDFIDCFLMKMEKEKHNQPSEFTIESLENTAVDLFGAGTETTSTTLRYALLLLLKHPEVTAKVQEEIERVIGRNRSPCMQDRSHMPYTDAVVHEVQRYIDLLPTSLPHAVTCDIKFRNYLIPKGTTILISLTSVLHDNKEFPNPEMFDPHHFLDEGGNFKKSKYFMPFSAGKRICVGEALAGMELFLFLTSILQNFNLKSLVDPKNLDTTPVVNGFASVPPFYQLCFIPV

CCC1=CC2CN3CCc4c([nH]c5ccccc45)[C@@](C(=O)OC)(C2)[C@@H]13
inactive: Potency [1] | Potency [2] | Potency [3] | max response (HaCat) -7.15% | Potency (HeLa)

Cc1sc2c(c1C)C(c1ccc(Cl)cc1)=NC(CC(=O)Nc1ccc(O)cc1)c1nnc(C)n1-2 (centres undefined)
active: Potency [7] 129 nM and 296 nM | Potency (SKOV3) 3160 nM
inactive: Potency [2] | Potency [4] | Potency [5] | Potency [6] | max response (HaCat) -9.94%

Nc1ncnc2c1ncn2[C@@H]1O[C@@H]2COP(O)(=S)O[C@H]2[C@H]1O (some centres undefined)
inactive: activity change, negative = cytotoxicity [8] 2.93% [at 9.29 µM] | activity change, negative = inhibition [1] 2.11% [at 19.1 µM] | activity change, negative = inhibition [2] 16.2% [at 10.7 µM] | outcome [7] inactive [at 9.23 µM] | outcome [3] inactive [at 9.52 µM] | max response (KB-3-1) -0.196% | activity change, negative = cytotoxicity (HeLa) 5.24% [at 11.6 µM] | activity change, negative = cytotoxicity (SKOV3) 33.4% [at 11.6 µM]

Cc1ccccc1CN1CCC(N2CCC(n3c(=O)[nH]c4ccccc43)CC2)CC1
active: Potency [4] 12000 nM
inactive: Potency [1] | Potency [2] | Potency [5] | Potency [7] | Potency [3] | max response (HaCat) 0.939% | outcome (NIH3T3) | Potency (HeLa)

CC[C@H](C)[C@H](NC(=O)[C@H]1CCCCN1C)C(=O)N(COC(=O)CC(C)C)[C@H](C[C@@H](OC(C)=O)c1nc(C(=O)N[C@@H](Cc2ccc(O)cc2)C[C@H](C)C(=O)O)cs1)C(C)C
active: Potency [8] 1.9 nM | Potency [7] 0.3 nM
inactive: activity change, negative = inhibition [1] 9.2% [at 2.28 µM] | outcome [2] inactive [at 1.3 µM] | max response (HaCat) -10.6%
